The record followed here is PubChem BioAssay (NCI).

Among the test systems are HCT-15 colon; HT29 colon; SNB-75 CNS; SNB-19 CNS; U251 CNS; PC-3 prostate; SK-MEL-5 melanoma; UACC-62 melanoma; LOX IMVI melanoma; SK-MEL-28 melanoma.
Common to all, as to assay: NCI-60 one-dose screen, 48 h (100 = growth as untreated, 0 = no growth, -100 = all killed)
Common to all, as to details: 10 µM unless noted

The panel holds about 83,000 compounds, 20% with a hit somewhere; the sample as a whole holds those more often.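 Assay: single dose, 48 h. Readout: percent growth (0 = no net growth; negative = cell death). Active: <10.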 A number with no mark means an inactive call. Active and inactive are the calls of the source.

For `COc1ccc(-c2nc(C#N)c(NCC(c3ccco3)N3CCCC3)o2)cc1` (stereo not given), the growth was 30.9% in the assay with HCT-15 colon; 10.7% in the assay with HT29 colon; 40.6% in the assay on SNB-75 CNS; 51.9% in the assay on SNB-19 CNS; 35.7% with U251 CNS; 37% in the assay with PC-3 prostate. In addition, the growth is 24.6% in the assay with SK-MEL-5 melanoma, 47.2% with UACC-62 melanoma, 41.4% in the assay with LOX IMVI melanoma and 61.7% with SK-MEL-28 melanoma.
Regarding `CC(C)(C)CC(C)(C)Cc1ccc(OCCOCC[N+](C)(C)Cc2ccccc2)cc1`, the growth with HCT-15 colon is 97%; in the assay with HT29 colon, 9.89% (active); in the assay with SNB-75 CNS, -9% (active); with SNB-19 CNS it was -7.68% (active); in the assay with U251 CNS it was 2.86% (active); with PC-3 prostate, 10.1%. Also, the growth was -98.8% (active) in the assay with SK-MEL-5 melanoma, -36.1% (active) in the assay on UACC-62 melanoma, 10.5% with LOX IMVI melanoma and 20.5% with SK-MEL-28 melanoma.
For `CC1=C/C(=N\N=C2/C=C(C)CC(C)(C)C2)CC(C)(C)C1`, the growth with HCT-15 colon was 106%; in the assay on HT29 colon it was 91.8%; with SNB-75 CNS, 94.9%; in the assay with SNB-19 CNS, 102%; with U251 CNS it was 96%; in the assay with PC-3 prostate, 94.8%. The growth in the assay on SK-MEL-5 melanoma was 99%; with UACC-62 melanoma, 93.8%; in the assay on LOX IMVI melanoma it was 100%; in the assay on SK-MEL-28 melanoma, 116%.
Take `O=C(/C(=C\c1c(-c2ccccc2)[nH]c2ccccc12)S(=O)(=O)c1ccccc1)c1ccccc1`: the growth in the assay with HCT-15 colon was 57.4%; in the assay on HT29 colon it was 65.9%; in the assay on SNB-75 CNS it was 45.4%; in the assay on SNB-19 CNS, 73.8%; in the assay on U251 CNS, 58.6%; in the assay with PC-3 prostate, 16.6%. Moreover, the growth with SK-MEL-5 melanoma is 47.7%; in the assay with UACC-62 melanoma, 39.8%; in the assay with LOX IMVI melanoma, 58.9%; in the assay with SK-MEL-28 melanoma, 76.2%.
For the compound `N#Cc1c(-c2ccc(F)cc2)nc(N=Nc2c(O)[nH]c3ccc(Cl)cc23)nc1N1CCOCC1`, the growth with HCT-15 colon was 71.7%; in the assay on HT29 colon, 37.9%; with SNB-75 CNS it was -6.94% (active); with SNB-19 CNS it was 39.8%; with U251 CNS, 15.8%; with PC-3 prostate, 61%. Further, the growth is 29.6% in the assay with SK-MEL-5 melanoma, 35.1% in the assay on UACC-62 melanoma, 24.5% with LOX IMVI melanoma and 46.8% with SK-MEL-28 melanoma.
`C=C(C)[C@@H]1CC[C@]2(C(=O)O)CC[C@]3(C)[C@H](CC[C@@H]4[C@@]5(C)C[C@@H](CC#Cc6ccccc6)C(=O)C(C)(C)[C@@H]5CC[C@]43C)[C@@H]12`: the growth in the assay with HCT-15 colon is 18.8%; in the assay on HT29 colon, 23.9%; in the assay with SNB-75 CNS it was 65.1%; with SNB-19 CNS, 46.3%; in the assay on U251 CNS, 27.8%; in the assay on PC-3 prostate, 35.3%. Also, the growth was 32% with SK-MEL-5 melanoma, 42.4% in the assay with UACC-62 melanoma, 45.1% with LOX IMVI melanoma and 45.1% with SK-MEL-28 melanoma.
Consider `Oc1ccc(CNNc2ccnc3c(O)cccc23)c2cccnc12`, for which the growth with HCT-15 colon is 23.9%; in the assay with HT29 colon it was 73.8%; in the assay on SNB-75 CNS it was 54.9%; in the assay with SNB-19 CNS it was 29.7%; in the assay with U251 CNS, 25.8%; with PC-3 prostate it was 29.7%. Further, the growth was -20.2% (active) with SK-MEL-5 melanoma, 24.6% with UACC-62 melanoma, 16.4% with LOX IMVI melanoma and 49.7% in the assay on SK-MEL-28 melanoma.
Turning to `Nc1cc(N)c(S(=O)(=O)O)cc1N=Nc1cc([N+](=O)[O-])ccc1O`, the growth was 104% with HCT-15 colon; 102% in the assay with HT29 colon; 88.7% in the assay with SNB-75 CNS; 98.8% with SNB-19 CNS; 100% with U251 CNS; 87.1% in the assay on PC-3 prostate. Moreover, the growth was 105% in the assay on SK-MEL-5 melanoma, 92.1% in the assay on UACC-62 melanoma, 93.4% with LOX IMVI melanoma and 102% with SK-MEL-28 melanoma.
As for `CCOC(=O)NCCc1nc2c([nH]1)c(=O)n(C)c(=O)n2C`, the growth in the assay with HCT-15 colon is 97.6%; with HT29 colon, 98.5%; in the assay with SNB-75 CNS, 91%; with SNB-19 CNS, 107%; with U251 CNS, 108%; in the assay with PC-3 prostate, 91%. Besides, the growth was 102% in the assay with SK-MEL-5 melanoma, 100% in the assay with UACC-62 melanoma, 94.9% in the assay on LOX IMVI melanoma and 102% in the assay on SK-MEL-28 melanoma.
In the case of `CCOc1ccc(C2N(c3cc(OC)c(OC)c(OC)c3)C(=O)C2(F)F)cc1` (stereo not given), the growth is 22.6% in the assay with HCT-15 colon; 12.3% in the assay with HT29 colon; 55.9% in the assay on SNB-75 CNS; 54.1% in the assay with SNB-19 CNS; 36.2% in the assay with U251 CNS; 37.3% in the assay on PC-3 prostate. Further, the growth is 6.76% (active) with SK-MEL-5 melanoma, 51.6% in the assay with UACC-62 melanoma, 27.6% in the assay with LOX IMVI melanoma and 66.8% in the assay on SK-MEL-28 melanoma.
`COc1cc(C2=N/C(=C\c3cc4ccccc4nc3Oc3ccccc3)C(=O)N2C(=N)N)cc(OC)c1OC`: the growth in the assay with HCT-15 colon was 91.3%; in the assay with HT29 colon, 64.2%; in the assay with SNB-75 CNS, 6.51% (active); in the assay with SNB-19 CNS, 32.3%; with U251 CNS it was 50.6%; in the assay with PC-3 prostate it was 70.4%. In addition, the growth in the assay on SK-MEL-5 melanoma is 83.5%; with UACC-62 melanoma it was 50%; with LOX IMVI melanoma it was 66.9%; with SK-MEL-28 melanoma, 78.4%.
`N#Cc1c(-c2ccc(F)cc2)nc(N/N=C/c2cccc(O)c2)nc1N1CCOCC1`: the growth was 69.5% in the assay with HCT-15 colon; 79.8% in the assay on HT29 colon; 73.9% in the assay with SNB-75 CNS; 96.1% in the assay on SNB-19 CNS; 73.5% in the assay on U251 CNS; 72.7% in the assay with PC-3 prostate. In addition, the growth in the assay on SK-MEL-5 melanoma was 90%; with UACC-62 melanoma, 87.7%; in the assay on LOX IMVI melanoma, 85.2%; in the assay with SK-MEL-28 melanoma it was 99%.
As for `Cc1nnc(/N=C2\NC(=O)/C(=C/c3ccc(N(C)C)cc3)S2)s1`, the growth with HCT-15 colon is 47.7%; in the assay on HT29 colon, 106%; in the assay with SNB-75 CNS it was 67.5%; in the assay on SNB-19 CNS, 80.1%; in the assay on U251 CNS it was 72.1%; in the assay with PC-3 prostate, 57.8%. Further, the growth in the assay with SK-MEL-5 melanoma was 42.7%; in the assay with UACC-62 melanoma, 74.9%; in the assay with LOX IMVI melanoma, 64.6%; in the assay on SK-MEL-28 melanoma, 69.2%.
